Results on 40 compounds are retold here after the supplement of paper PMC10811239.

This assay relates to LEGO organoid PT (PTEN-/-; TP53-/-). Put plainly: bioluminescence (viable cell) signal fold change after vs before treatment, normalised to DMSO (ratio); higher = more tumour cell growth / less inhibition. To be noted: 10 µM; treatment time 6 days. How it is done:
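Luc2-labelled iPSC-derived glioblastoma-like organoids (LEGOs, genotypes PT = PTEN-/-;TP53-/-, PTCC = plus CDKN2A/B-/-, PTN = plus NF1-/-) were treated with 10 uM drug for 6 days (applied every other day) at 37 C. Bioluminescence imaging was done before treatment and 2 days after the last dose. BLI signals were normalised to the DMSO control on the same day and then to the pre-treatment signal (N=3).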
On to `Cc1nc(Nc2ncc(C(=O)Nc3c(C)cccc3Cl)s2)cc(N2CCN(CCO)CC2)n1` [Dasatinib], for which the bioluminescence was 0.748.

On to `Cc1cccc(C)c1OCC(=O)N[C@@H](Cc1ccccc1)[C@@H](O)C[C@H](Cc1ccccc1)NC(=O)[C@H](C(C)C)N1CCCNC1=O` [Lopinavir], for which the bioluminescence came to 1.02.

As for `CN(C/C=C/c1ccccc1)Cc1cccc2ccccc12.Cl` [Naftifine hydrochloride], the bioluminescence is 0.607.

In the case of `CC(CN(C)C)CN1c2ccccc2CCc2ccccc21.O=C(O)/C=C\C(=O)O` (stereo not given) [Trimipramine maleate], the bioluminescence turned out to be 0.503.

Regarding `C#Cc1cccc(Nc2ncnc3cc(OCCOC)c(OCCOC)cc23)c1` [Erlotinib], the bioluminescence worked out at 0.504.

Turning to `CNS(=O)(=O)CCc1ccc2[nH]cc(C3CCN(C)CC3)c2c1.Cl` [Naratriptan hydrochloride], the bioluminescence came to 0.774.

As to `CC1=C(CC(=O)O)c2cc(F)ccc2/C1=C\c1ccc(S(C)=O)cc1` (stereo not given) [Sulindac], the bioluminescence stood at 2.8.

As for `Cc1oncc1C(=O)Nc1ccc(C(F)(F)F)cc1` [Leflunomide], the bioluminescence turned out to be 2.01.

For the compound `COC(=O)C1=C(C)NC(C)=C(C(=O)OCCN(C)Cc2ccccc2)C1c1cccc([N+](=O)[O-])c1.Cl` (stereo not given) [Nicardipine hydrochloride], the bioluminescence came to 0.99.

`C[C@H](Cn1cnc2c(N)ncnc21)OCP(=O)(O)O` [Tenofovir]: the bioluminescence came to 0.702.

Regarding `CN1C(C(=O)Nc2ccccn2)=C(O)c2ccccc2S1(=O)=O` [Piroxicam], the bioluminescence was 1.07.

Take `CCN(CC)CCNC(=O)c1c(C)[nH]c(/C=C2\C(=O)Nc3ccc(F)cc32)c1C` [Sunitinib]: the bioluminescence was 0.391.

As to `CS(=O)(=O)CCNCc1ccc(-c2ccc3ncnc(Nc4ccc(OCc5cccc(F)c5)c(Cl)c4)c3c2)o1` [Lapatinib], the bioluminescence was determined as 1.62.

For the compound `CN(C)CCC=C1c2ccccc2COc2ccccc21.Cl` [Doxepin hydrochloride], the bioluminescence amounted to 1.71.

For the compound `O=C(NC1CCN(CCCCC2(C(=O)NCC(F)(F)F)c3ccccc3-c3ccccc32)CC1)c1ccccc1-c1ccc(C(F)(F)F)cc1` [Lomitapide], the bioluminescence is 0.0143.

Regarding `Cc1cnc(NC(=O)C2=C(O)c3ccccc3S(=O)(=O)N2C)s1` [Meloxicam], the bioluminescence is 0.756.

Take `CNC(=O)c1cc(Oc2ccc(NC(=O)Nc3ccc(Cl)c(C(F)(F)F)c3)cc2)ccn1.Cc1ccc(S(=O)(=O)O)cc1` [Sorafenib tosylate]: the bioluminescence amounted to 0.401.

Consider `CC(C)NCC(O)COc1cccc2ccccc12.Cl` (stereo not given) [Propranolol hydrochloride], for which the bioluminescence turned out to be 1.03.

On to `C[C@@H](Oc1cc(-c2cnn(C3CCNCC3)c2)cnc1N)c1c(Cl)ccc(F)c1Cl` [Crizotinib], for which the bioluminescence came out at 0.492.

Consider `Cl.OC[C@H]1NC[C@H](O)[C@@H](O)[C@H]1O` [Migalastat hydrochloride], for which the bioluminescence was determined as 0.868.

As to `CC[C@H](C)C(=O)O[C@H]1C[C@@H](C)C=C2C=C[C@H](C)[C@H](CC[C@@H]3C[C@@H](O)CC(=O)O3)[C@H]21` [Lovastatin], the bioluminescence is 1.33.

In the case of `CCN(CC)C(=O)[C@]1(c2ccccc2)C[C@@H]1CN.Cl` [Milnacipran hydrochloride], the bioluminescence turned out to be 1.54.

As for `Cc1cn(-c2cc(NC(=O)c3ccc(C)c(Nc4nccc(-c5cccnc5)n4)c3)cc(C(F)(F)F)c2)cn1` [Nilotinib], the bioluminescence worked out at 2.55.

With `COc1ccccc1Oc1c(NS(=O)(=O)c2ccc(C(C)(C)C)cc2)nc(-c2ncccn2)nc1OCCO` [Bosentan], the bioluminescence is 0.81.

For `OC(Cn1cncn1)(Cn1cncn1)c1ccc(F)cc1F` [Fluconazole], the bioluminescence was found to be 1.04.

Consider `CNS(=O)(=O)Cc1ccc2[nH]cc(CCN(C)C)c2c1.O=C(O)CCC(=O)O` [Sumatriptan succinate], for which the bioluminescence turned out to be 1.23.

`COc1cc(Nc2c(C#N)cnc3cc(OCCCN4CCN(C)CC4)c(OC)cc23)c(Cl)cc1Cl` [Bosutinib]: the bioluminescence came out at 1.24.

In the case of `CCC1(c2ccccc2)C(=O)NCNC1=O` [Primidone], the bioluminescence worked out at 0.985.

Turning to `COc1ccc2c(c1)c(CC(=O)O)c(C)n2C(=O)c1ccc(Cl)cc1` [Indometacin], the bioluminescence stood at 1.04.

Regarding `CO[C@H]1C[C@@H]2CC[C@@H](C)[C@@](O)(O2)C(=O)C(=O)N2CCCC[C@H]2C(=O)O[C@H]([C@H](C)C[C@@H]2CC[C@@H](OC(=O)C(C)(CO)CO)[C@H](OC)C2)CC(=O)[C@H](C)/C=C(\C)[C@@H](O)[C@@H](OC)C(=O)[C@H](C)C[C@H](C)/C=C/C=C/C=C/1C` [Temsirolimus], the bioluminescence is 1.26.

Regarding `CCOc1nc2cccc(C(=O)O)c2n1Cc1ccc(-c2ccccc2-c2nn[nH]n2)cc1` [Candesartan], the bioluminescence is 0.993.

With `COc1cc(Nc2ncc(F)c(Nc3ccc4c(n3)N(COP(=O)(O)O)C(=O)C(C)(C)O4)n2)cc(OC)c1OC` [Fostamatinib], the bioluminescence turned out to be 0.0894.

For `C[C@@](Cc1ccc(O)c(O)c1)(NN)C(=O)O.O` [Carbidopa Hydrate], the bioluminescence stood at 0.415.

Regarding `CNC(=O)c1cc(Oc2ccc(NC(=O)Nc3ccc(Cl)c(C(F)(F)F)c3)cc2)ccn1` [Sorafenib], the bioluminescence worked out at 0.335.

For `Nc1nc(=O)c2c(CCc3ccc(C(=O)N[C@@H](CCC(=O)[O-])C(=O)[O-])cc3)c[nH]c2[nH]1.Nc1nc(=O)c2c(CCc3ccc(C(=O)N[C@@H](CCC(=O)[O-])C(=O)[O-])cc3)c[nH]c2[nH]1.O.O.O.O.O.[Na+].[Na+].[Na+].[Na+]` [Pemetrexed Disodium Hydrate], the bioluminescence is 1.33.

In the case of `CC(=O)[C@H]1CC[C@H]2[C@@H]3CCC4=CC(=O)CC[C@]4(C)[C@H]3CC[C@]12C` [Progesterone], the bioluminescence was found to be 0.82.

For `Cc1ccccc1C(OCCN(C)C)c1ccccc1.O=C(O)CC(O)(CC(=O)O)C(=O)O` (stereo not given) [Orphenadrine Citrate], the bioluminescence came to 0.847.

As for `O=C(O)Cc1ccccc1Nc1c(Cl)cccc1Cl` [Diclofenac], the bioluminescence worked out at 1.11.

`Nc1nnc(-c2cccc(Cl)c2Cl)c(N)n1` [Lamotrigine]: the bioluminescence amounted to 0.852.

`CCN(CC)CC(=O)Nc1c(C)cccc1C.Cl` [Lidocaine hydrochloride]: the bioluminescence amounted to 1.49.
